The values below come from PubChem BioAssay (NCI).

“And” between values parts separate entries of the source, which are not always exact repeats. Identical values can stand only once. The panel holds about 83,000 compounds, 20% with a hit somewhere; the sample as a whole holds those more often.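 Each cell line was grown in a 96-well plate and treated with one concentration of compound for 48 hours. Values below 10 were considered active.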 Values without a mark were called inactive. The source made the active and inactive calls.

Some test systems named below: HCT-15 colon; HT29 colon; SNB-75 CNS; SNB-19 CNS; U251 CNS; PC-3 prostate; SK-MEL-5 melanoma; UACC-62 melanoma; LOX IMVI melanoma; SK-MEL-28 melanoma; SK-MEL-2 melanoma; SN12C renal; UO-31 renal; TK-10 renal; ACHN renal; CAKI-1 renal; HL-60(TB) leukemia; CCRF-CEM leukemia; EKVX NSCLC; A498 renal.
Common to all, as to test: NCI-60 one-dose screen, 48 h (100 = growth as untreated, 0 = no growth, -100 = all killed)
Common to all, as to conditions: 10 µM unless noted

On to `C[N+]1(C)CCCC1c1cccnc1` (centres undefined), for which the growth in the assay on HCT-15 colon was 104%; in the assay with HT29 colon, 102%; in the assay on SNB-75 CNS, 98%; in the assay with SNB-19 CNS, 105%; in the assay on U251 CNS, 94%; in the assay on PC-3 prostate, 97.6%. Also, the growth in the assay with SK-MEL-5 melanoma is 95.4%; in the assay with UACC-62 melanoma it was 102%; in the assay with LOX IMVI melanoma, 100%; with SK-MEL-28 melanoma, 114%; with SK-MEL-2 melanoma, 112%; with SN12C renal it was 99.8%. Further, the growth in the assay with UO-31 renal is 99.7%; in the assay on TK-10 renal, 111%; in the assay with ACHN renal it was 114%; in the assay on CAKI-1 renal, 98.2%; in the assay on HL-60(TB) leukemia, 117%; in the assay with CCRF-CEM leukemia it was 97.6%.

For `CN1[C@@H](CC(=O)c2ccccc2)CCC[C@H]1CC(=O)c1ccccc1`, the growth was 97.1% with HCT-15 colon; 108% in the assay with HT29 colon; 90.6% in the assay on SNB-75 CNS; 98.4% in the assay with SNB-19 CNS; 103% in the assay with U251 CNS; 93% in the assay on PC-3 prostate. Also, the growth was 102% in the assay with SK-MEL-5 melanoma; 97.7% with UACC-62 melanoma; 93.8% in the assay with LOX IMVI melanoma; 103% in the assay with SK-MEL-28 melanoma; 42.8% with SK-MEL-2 melanoma; 96.7% in the assay on EKVX NSCLC. In addition, the growth in the assay with SN12C renal was 96.6%; in the assay with UO-31 renal it was 83.7%; in the assay on ACHN renal, 97.3%; in the assay on CAKI-1 renal, 101%; in the assay on A498 renal, 115%; in the assay on HL-60(TB) leukemia, 116%. Also, the growth in the assay with CCRF-CEM leukemia is 111%.

For the compound `O=CC1(c2ccccc2)CCN(Cc2ccccc2)CC1`, the growth was 103% with HCT-15 colon; 107% in the assay with HT29 colon; 102% with SNB-75 CNS; 109% with SNB-19 CNS; 101% with U251 CNS; 98.1% with PC-3 prostate. The growth in the assay on SK-MEL-5 melanoma was 110%; in the assay on UACC-62 melanoma, 105%; in the assay with LOX IMVI melanoma it was 82.8%; in the assay on SK-MEL-28 melanoma, 112%; in the assay with SK-MEL-2 melanoma it was 117%; in the assay on EKVX NSCLC, 101%. In addition, the growth with SN12C renal is 107%; in the assay with UO-31 renal it was 83.9%; in the assay on TK-10 renal it was 115%; in the assay on CAKI-1 renal, 97.9%; in the assay with CCRF-CEM leukemia, 102%.

Take `CC[C@@H](C)C(=O)O[C@H]1[C@H](O)[C@H]2[C@@H](CN3C[C@@H](C)CC[C@H]3[C@@]2(C)O)[C@@H]2C[C@]34O[C@]5(O)[C@@H](OC(=O)[C@@](C)(O)CC)CC[C@@]3(C)[C@@H]5[C@@H](OC(C)=O)[C@@H](OC(C)=O)[C@H]4[C@@]21O`: the growth in the assay on HCT-15 colon was 109%; in the assay with HT29 colon, 112%; in the assay on SNB-75 CNS it was 79.8%; in the assay with SNB-19 CNS it was 100%; with U251 CNS it was 91.8%; in the assay with PC-3 prostate it was 75.8%. Besides, the growth in the assay on SK-MEL-5 melanoma is 86.6%; in the assay on UACC-62 melanoma, 96.1%; with LOX IMVI melanoma, 92.8%; in the assay with SK-MEL-28 melanoma, 105%; in the assay with SK-MEL-2 melanoma, 103%; in the assay with EKVX NSCLC it was 93.7%. Also, the growth was 82.1% in the assay with UO-31 renal; 106% with TK-10 renal; 101% in the assay on ACHN renal; 100% with CAKI-1 renal; 102% in the assay with A498 renal; 99.9% with CCRF-CEM leukemia.

As for `O=C(O)c1cc([N+](=O)[O-])cc([N+](=O)[O-])c1`, the growth in the assay with HCT-15 colon was 109%; in the assay on HT29 colon it was 96.6%; in the assay on SNB-75 CNS it was 86.8%; in the assay with SNB-19 CNS, 105%; in the assay on U251 CNS, 91.8%; in the assay on PC-3 prostate it was 84.6%. Besides, the growth in the assay on SK-MEL-5 melanoma is 98%; with UACC-62 melanoma, 105%; in the assay with LOX IMVI melanoma, 97%; in the assay on SK-MEL-28 melanoma, 106%; with SK-MEL-2 melanoma, 87.1%; in the assay on EKVX NSCLC, 104%. For the same compound, the growth in the assay with SN12C renal is 97.5%; in the assay on TK-10 renal, 96.9%; in the assay on ACHN renal it was 105%; in the assay on CAKI-1 renal it was 93.8%; in the assay on A498 renal it was 92.6%; in the assay on CCRF-CEM leukemia it was 80.6%.

Take `CC(=O)OC1CC2(O)C(CCC3(C)C(c4ccc(=O)oc4)CCC32O)C2(C)CCC(OC3OC(CO)C(O)C(O)C3O)C=C12` (centres undefined): the growth in the assay on HCT-15 colon is -85.2% (active); in the assay with HT29 colon, -55% (active); in the assay on SNB-75 CNS, -61.4% (active); in the assay with SNB-19 CNS it was -94% (active); in the assay on U251 CNS, -92.1% (active); in the assay on PC-3 prostate, -55.2% (active). In addition, the growth is -91.9% (active) in the assay on SK-MEL-5 melanoma; -65.6% (active) with UACC-62 melanoma; -85.4% (active) in the assay on LOX IMVI melanoma; -31.7% (active) in the assay on SK-MEL-28 melanoma; -23.2% (active) in the assay on SK-MEL-2 melanoma; -89.1% (active) in the assay on EKVX NSCLC. For the same compound, the growth with SN12C renal was -6.05% (active); in the assay on TK-10 renal, -92.3% (active); in the assay on ACHN renal, -79.8% (active); in the assay on CAKI-1 renal, -93.5% (active); in the assay on A498 renal, -33.8% (active); with CCRF-CEM leukemia it was -25.1% (active).

As for `Nc1ccc2c(c1)Cc1cc(N)ccc1-2`, the growth in the assay on HCT-15 colon is 85.3%; in the assay on HT29 colon it was 98.8%; with SNB-75 CNS it was 74%; with SNB-19 CNS, 103%; in the assay on U251 CNS it was 94.9%; in the assay with PC-3 prostate, 84.9%. The growth in the assay on SK-MEL-5 melanoma is 95.8%; in the assay on UACC-62 melanoma, 96%; in the assay with LOX IMVI melanoma it was 105%; in the assay with SK-MEL-28 melanoma it was 92.6%; with SK-MEL-2 melanoma it was 89.9%; with EKVX NSCLC, 61.2%. Further, the growth in the assay on UO-31 renal was 62.6%; in the assay with TK-10 renal, 106%; in the assay with CAKI-1 renal, 86.4%; in the assay with A498 renal it was 84.9%; with HL-60(TB) leukemia it was 100%; in the assay on CCRF-CEM leukemia, 60.1%.

`O=[N+]([O-])c1cc(Cl)c(Cl)cc1Cl`: the growth with HCT-15 colon is 104% and 108%; in the assay with HT29 colon, 124% and 111%; with SNB-75 CNS, 93.8% and 121%; with SNB-19 CNS it was 101% and 131%; in the assay with U251 CNS it was 93.4% and 102%; with PC-3 prostate it was 96.1% and 102%. Also, the growth with SK-MEL-5 melanoma was 123% and 105%; in the assay on UACC-62 melanoma, 91.4% and 115%; in the assay with LOX IMVI melanoma it was 96.5% and 98.4%; in the assay on SK-MEL-28 melanoma, 115% and 124%; in the assay with SK-MEL-2 melanoma it was 143% and 119%; with EKVX NSCLC it was 106% and 113%. Further, the growth with UO-31 renal is 104% and 95.4%; in the assay with TK-10 renal it was 120%; with ACHN renal, 104% and 109%; in the assay on CAKI-1 renal it was 100% and 107%; in the assay on A498 renal, 104%; with CCRF-CEM leukemia, 105% and 106%.
